According to PubChem BioAssay (NCATS):
Records with an inconclusive call do not appear. Activity calls are given as the source filed them. Unless noted, the call rests on the fitted dose curve; in most records, active means well fitted curve in the direction sought with a large enough effect; inconclusive means small, poorly fitted or top-dose-only effect, or another doubt; inactive means no such curve, though single readings can be large; an effect the other way counts as inactive or inconclusive.

What was measured:
[1] = qHTS assay for measurement of the activity of small molecule inhibitors on Zika virus induced Caspase-3 activity in human iPSC derived neural progenitor cells (hNPCs) (AID 1224857); details: hNPCs ZIKV-induced caspase-3/7, Caspase-Glo luminescence, 6 h; series mostly up to 45.7 µM; further: % of control where 0% means no effect; nearly all actives have a fitted effect of over 65% in size
In short: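 Pretreat hNPCs with compound 1 h; infect ZIKV 2 FFU/cell; 6 h 37 C, 5% CO2; Caspase-Glo 3/7, 30 min RT; luminescence; normalize to no-virus and virus-only wells.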

[2] = qHTS assay for measurement of the activity of small molecule inhibitors on Zika virus induced Caspase-3 activity in human astrocytoma cells (AID 1224859); details: SNB-19 ZIKV-induced caspase-3/7, luminescence, 6 h; series mostly up to 45.7 µM;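 further: plate controls were ZIKV-infected untreated cells for no effect and uninfected cells for full effect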
In short: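 Human SNB-19 astrocytoma cells in RPMI 1640 with 10% FBS receive compound one hour ahead of Zika virus at 2 FFU/cell. After 6 h infection, caspase-3/7 activity is detected by Caspase-Glo luminescence.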

[3] = qHTS assay to identify small molecule inhibitors of chordoma cells - UCH-1 (AID 1259355); details: UCH-1 chordoma viability, CellTiter-Glo, 48 h, combination, with auranofin plus four topoisomerase inhibitors; series mostly up to 46.1 µM; further: on the % scale 0 is the no-effect control and ±100 the full control effect; nearly all actives have a fitted effect of over 55% in size
In short: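 800 cells/well, overnight attach; compounds pinned at 15 concs, then auranofin/camptothecin/doxorubicin/rubitecan/topotecan combo added; 48hr 37 C, 5% CO2; CellTiter-Glo, 30min RT, luminescence.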

[4] = qHTS assay to identify small molecule inhibitors of chordoma cells - UCH-2 (AID 1259356); details: UCH-2 chordoma viability, CellTiter-Glo ATP luminescence, 48 h; series mostly up to 46.1 µM; further: on the % scale 0 is the no-effect control and ±100 the full control effect
[5] = P-glycoprotein substrates identified in KB-8-5-11 adenocarcinoma cell line, qHTS therapeutic library screen (AID 1346987); details: KB-8-5-11 (P-gp overexpressing) viability, CellTiter-Glo, 72 h; series mostly up to 44.5 µM; further: nearly all actives have a fitted effect of over 65% in size
In short: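 Luminescence from CellTiter-Glo, read 5 min after addition, quantified survival of KB-8-5-11 (P-gp-overexpressing) cells exposed to compounds for 72 h. AC50 was derived from concentration-response curves.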

[6] = qHTS assay for cell viability of the p53RE-bla HCT-116 cell line (AID 743292); details: p53RE-bla HCT-116 viability, ATP luminescence, 16 h; series mostly up to 95 µM; further: on the % scale 0 is the no-effect control and ±100 the full control effect; nearly all actives have a fitted effect of over 55% in size
In short: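 Viability of compound-treated p53RE-bla HCT-116 cells is taken from ATP-dependent luciferase luminescence. Treatment lasts 16 h at 37 C after a 5 h settling period; detection follows 30 min at room temperature.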

[7] = P-glycoprotein substrates identified in KB-3-1 adenocarcinoma cell line, qHTS therapeutic library screen (AID 1346986); details: KB-3-1 parental cells viability, CellTiter-Glo, 72 h; at 44.5 µM (top of the series) unless noted; further: nearly all actives have a fitted effect of over 60% in size
In short: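 Viability read by CellTiter-Glo after 72 h compound exposure in dose-response of KB-3-1 and KB-8-5-11 (P-gp-high) cells. Hits needed AC50 < 10 uM, >50% maximum response and curve class -1.1 to -2.4. Cherry-picks retested ± tariquidar, including pcDNA/MDR-19 HEK-293 pair.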

[8] = Natriuretic polypeptide receptor (hNpr1) antagonism - Pilot counterscreen GloSensor control cell line (AID 1347045; calls by dose curve; further: on the % scale 0 is the no-effect control and ±100 the full control effect); details: HEK293 cGMP GloSensor cells, SNP-stimulated luminescence, 20 min; series mostly up to 38.3 µM
In short: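 Cells were first seeded and incubated overnight at 37C, then loaded with 2% GloSensor substrate for 2 h. Compounds were added for 30 min at room temperature, followed by a baseline read, 50 uM SNP and a final read after 20 min.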

CCCCC/C(C=O)=C\c1ccccc1
inactive: outcome [1] | outcome [2] | Potency [3] | outcome [4] | Potency [5]

CC(C)(C)C(=O)C(Oc1ccc(Cl)cc1)n1ccnc1 (stereo not drawn)
inactive: outcome [1] | outcome [2] | Potency [3] | outcome [4] | Potency [5]

CCCCOc1cc(C(=O)OCCN(CC)CC)ccc1N
inactive: outcome [1] | outcome [2] | Potency [3] | outcome [4] | Potency [5]

C[C@@H](O)[C@H](N)C(=O)O
inactive: outcome [1] | outcome [2] | Potency [3] | outcome [4] | Potency [5]

COc1cc(C(=O)N2CCOCC2)cc(OC)c1OC
inactive: outcome [1] | outcome [2] | Potency [3] | outcome [4] | Potency [5]

CNC(=O)Oc1ccc2c(c1)[C@]1(C)CCN(C)[C@@H]1N2C
inactive: Potency [6] | outcome [1] | outcome [2] | Potency [3] | outcome [4] | outcome [7] | Potency [5] | outcome [8]

C/C(=C(\CCOP(=O)(O)O)SC(=O)c1ccccc1)N(C=O)Cc1cnc(C)nc1N
inactive: activity change, negative = inhibition [1] 4.2% [at 4.53 µM] | activity change, negative = inhibition [2] 26.7% [at 4.53 µM] | Potency [3] | outcome [4] | Potency [5]

C[C@@H]1CN(c2c(F)c(F)c3c(=O)c(C(=O)O)cn(C4CC4)c3c2F)C[C@H](C)N1
inactive: outcome [1] | outcome [2] | Potency [3] | outcome [4] | outcome [7] inactive [at 9.29 µM] | Potency [5]

CC1(C)Oc2ccc(C#N)cc2[C@@H](N2CCCC2=O)[C@@H]1O
inactive: outcome [1] | outcome [2] | Potency [3] | outcome [4] | Potency [5]

COC(=O)[C@H]1[C@H]2C[C@@H]3c4[nH]c5cc(OC)ccc5c4CCN3C[C@H]2C[C@@H](OC(=O)COc2ccc(OC)cc2)[C@@H]1OC
inactive: outcome [1] | outcome [2] | Potency [3] | outcome [4]
